Rows were chosen to be rich in hits. Some 2.8% of all compounds tested hit in one or more screens of this group.
POLH inh: blocks human DNA polymerase eta activity | Potency, µM (highest dose often 114 µM), for the others: top-dose activity change, negative = inhibition, hits mostly inhibitors | AID 588591 | 390,000 tested, 1.2% active | Q9Y253 | recombinant Pol eta, fluorescent DNA replication assay; note: potency is the fitted concentration of half-maximal effect; % is set by controls: 0 for no effect and ±100 for the full control effect
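Fluorescent replication assay: 50 nM final substrate added after a 15 min room-temperature compound preincubation with 10 nM enzyme. Signal taken at 0 min and again at 10 min.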
POLK inh: inhibitors of human DNA polymerase kappa; AID 588579; 400,000 tested, 0.53% active; Potency, µM (top dose mostly 107 µM), without a hit: top-dose activity, negative = inhibition, most hits filed as inhibitors; purified Pol kappa, fluorescent DNA synthesis assay, 10 min; Q9UBT6; note: potency is the fitted concentration of half-maximal effect; % is set by controls: 0 for no effect and ±100 for the full control effect
Target sequence (Q9UBT6 whole entry, looked up): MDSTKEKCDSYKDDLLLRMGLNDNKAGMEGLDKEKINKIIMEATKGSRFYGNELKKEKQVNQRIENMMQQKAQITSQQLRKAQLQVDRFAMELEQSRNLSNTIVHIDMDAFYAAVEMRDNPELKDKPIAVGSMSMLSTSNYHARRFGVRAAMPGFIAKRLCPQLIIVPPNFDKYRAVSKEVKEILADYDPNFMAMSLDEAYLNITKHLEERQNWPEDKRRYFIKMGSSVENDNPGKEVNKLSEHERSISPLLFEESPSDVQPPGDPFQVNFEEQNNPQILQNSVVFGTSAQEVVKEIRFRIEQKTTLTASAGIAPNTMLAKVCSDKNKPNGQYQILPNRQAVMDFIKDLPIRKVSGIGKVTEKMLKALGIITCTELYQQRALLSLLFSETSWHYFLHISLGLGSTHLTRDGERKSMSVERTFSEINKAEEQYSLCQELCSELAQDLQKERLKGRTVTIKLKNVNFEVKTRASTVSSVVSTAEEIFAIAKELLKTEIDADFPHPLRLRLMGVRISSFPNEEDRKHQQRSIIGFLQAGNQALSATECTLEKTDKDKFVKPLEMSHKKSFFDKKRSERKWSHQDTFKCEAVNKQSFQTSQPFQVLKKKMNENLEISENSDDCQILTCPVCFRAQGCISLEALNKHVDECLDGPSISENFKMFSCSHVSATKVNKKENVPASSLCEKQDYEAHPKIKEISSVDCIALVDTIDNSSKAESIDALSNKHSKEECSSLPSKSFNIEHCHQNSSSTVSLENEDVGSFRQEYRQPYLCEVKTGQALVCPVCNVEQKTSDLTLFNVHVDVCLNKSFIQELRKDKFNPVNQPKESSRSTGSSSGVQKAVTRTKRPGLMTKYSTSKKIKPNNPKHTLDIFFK
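First, compounds were pin-transferred onto 10 nM Pol kappa. After 15 min at room temperature, substrate was added to 50 nM final. Fluorescence was then measured kinetically at 0 and 10 min.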
Pol iota inh: DNA polymerase iota (human) inhibition. Q9UNA4. Pol iota fluorescent replication assay, 10 min. Potency, µM (titrated, usually from 115 µM), without a hit: at the top dose activity, negative = inhibition, hits mostly inhibitors. 390,000 tested, 1% active; note: potency is the fitted concentration of half-maximal effect
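Fluorescent replication assay read twice, at 0 min and 10 min after adding 50 nM (final) substrate. Enzyme (10 nM) and compounds were first incubated 15 min at room temperature; enzyme-free buffer wells were negative controls.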
PI5P4K alpha inh: blocks human PI5P4K alpha kinase activity | PI5P4Kalpha enzyme, ADP-Glo luminescence, 60 min; stronger effect = lower value | max response, % | P48426 | AID 652105 | 330,000 tested, 1.2% active; active = max response of -50% or lower; inconclusive = between -30% and -50%; inactive = -30% or higher; note: value at the top dose of about 77 µM; % is set by controls: 0 for no effect and ±100 for the full control effect
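Single end-point luminescence (ADP-Glo) quantified ADP from PI5P4Kalpha turnover; ATP 5 microM final, 1 h at RT, 0.1% CHAPS and 0.28 mM EGTA in HEPES pH 7.4.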
POLB inh: inhibitors of human DNA polymerase beta; AID 485314; 340,000 tested, 1.3% active; Pol beta primer extension/strand displacement, fluorescence kinetic; P06746; Potency, µM (titrated, usually from 114 µM), for the others: top-dose activity change, negative = inhibition, usual class: inhibitors; note: potency is the fitted concentration of half-maximal effect; % is set by controls: 0 for no effect and ±100 for the full control effect
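Homogeneous kinetic assay of primer extension and strand displacement by 10 nM Pol beta, preincubated 15 min at room temperature with compound before 50 nM substrate (final) was added. Read at 0 and 10 min; four-parameter Hill fit.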
WRN inhibitor: inhibitors of human WRN helicase | Q14191 | WRN helicase unwinding, fluorescent forked duplex, kinetic | Potency, µM (highest dose often 114 µM), inactives show at the highest dose activity change, negative = inhibition, actives largely listed as inhibitors | 360,000 tested, 0.46% active; note: potency is the fitted concentration of half-maximal effect; % is set by controls: 0 for no effect and ±100 for the full control effect; nearly all actives have a fitted effect of over 55% in size
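Fluorescence dequenching readout, ex 525 nm/em 598 nm, kinetic mode: forked duplex DNA (100 nM final) with adjacent fluorophore and quencher unwound by WRN (20 nM final) with 2 mM ATP. Compound preincubation 15 min, room temperature.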
Numbers without * were called inactive; u = inconclusive; x = not tested or not shown; ! = a repeat was not active; [ ] = remark or other dose. Unless noted, calls come from the whole dose curve; as a rule, active = well fitted curve in the direction sought with a large enough effect; inconclusive = small, poorly fitted or top-dose-only effect, or another doubt; inactive = no such curve, though single readings can be large; an effect the other way counts as inactive or inconclusive.

SMILES	POLH inh	POLK inh	Pol iota inh	PI5P4K alpha inh	POLB inh	WRN inhibitor
O=C(N/N=C/c1ccncc1)c1ccc(NC(=O)c2ccc(Cl)cc2)cc1	-20.4%	-2.9%	-28.4%	-10.4	-34.2%	-13.6%
O=C1/C(=C/c2cccnc2)CCc2c1[nH]c1ccccc21	-12.8%	1.3%	83.0%	-10.8	-16.3%	6.7%
CC1=C(C(=O)NCc2ccc(C)cc2)C2(CCCCC2)OC1=O	-11.2%	-1.2%[60.1 µM]	18.9%	x	-1.1%	x
O=C(Nc1ccc2c(c1)OCO2)c1cc2nc(C3CC3)cc(C(F)(F)F)n2n1	u	-18.1%	u	x	39.8µM*	-9.7%[57.1 µM]
CSc1nsc(/C=C/Nc2ccc(F)cc2)c1C#N	-0.5%	-28.3%	u	-20.3	-1.5%	-4.9%
CS(=O)(=O)N1N=C(c2ccccc2)CC1c1ccc2c(c1)OCO2 (stereo unspecified)	31.6µM*	-6.1%	-0.8%	-7.6	u	u
C=CCNc1nc(N)c(C(=O)Nc2cc(C)on2)s1	8.5%	-2.0%	12.9%	x	2.3%	-3.1%
O=C(c1cc2cc([N+](=O)[O-])ccc2oc1=O)n1cccn1	31.6µM*	79.4µM*	u	-8.9	31.6µM*	-32.0%[57.1 µM]
NC(N)=NN=C1CCC(c2ccccc2)CC1 (stereo unspecified)	-1.4%	-6.3%	-18.2%	5.1	-8.0%	10.1%
O=c1cc(-c2ccc(O)c(O)c2)oc2cc(O[C@@H]3O[C@H](CO)[C@@H](O)[C@H](O)[C@H]3O)cc(O)c12	8.91µM*	2.51µM*	6.31µM*	u	x	u
CCN(CC)c1ccc(/C=C2\C(=O)N(c3nnc(C)c(=O)[nH]3)N=C2C)cc1	u	-4.0%	3.16µM*	-12.5	39.2%	-11.6%[11.6 µM]
COC(=O)c1ccc(CSc2nnnn2C)o1	-6.4%	-4.1%	32.8%	x	-9.3%	6.0%
COc1ccc(-c2nnc(SCC(=O)Nc3cccc(F)c3)s2)cc1	-6.1%	-13.3%[60.1 µM]	-9.6%	x	35.5µM*	x
O=C1/C(=C/c2ccco2)Oc2c1ccc(O)c2CN1CCCCC1	22.4µM*	79.4µM*	u	-26.5	20µM*	u
S=c1[nH]nc(Nc2cccc3ccccc23)s1	-10.8%	-16.0%	34.9%	-73.8*	31.9%	u
O=C(Nc1ccc(C(=O)O)cc1)/C(=C\c1ccco1)NC(=O)c1ccc(Br)o1	50.1µM*	79.4µM*	u	-11.6	u	-15.7%
O=C(O)C1Cc2ccccc2CN1S(=O)(=O)/C=C/c1ccccc1 (stereo unspecified)	-19.6%	-16.2%	36.4%	-2.5	-2.8%	-0.6%
CCc1ccc(C(=O)CSc2n[nH]c(C)n2)cc1	-1.1%	-4.5%	u	-56.6*	-1.3%	0.5%
CCc1ccc(NC(=O)CCCc2nnc3n(CC(C)C)c(=O)c4sccc4n23)cc1	-6.6%	4.7%	21.2%	x	11.5%	x
O=C(O)CCC(=O)Nc1sc2c(c1C(=O)Nc1ccccc1)CCCCC2	89.1µM*!	-26.8%	30.4%	u	u	-34.3%
O=c1[nH]c(=S)c2n[nH]nc2[nH]1	x	-3.6%	12.5%	x	x	x
CC1=CC2=NC(=O)/C(=C\c3cccn3CCOc3ccccc3C)C(=N)N2O1	-11.4%	-5.3%[60.1 µM]	u	-3.4	-2.7%	-9.1%
COc1ccc([C@H]2C[C@H](n3cc(COC(=O)c4ccccc4)nn3)[C@@H](O)CN2C(=O)c2cccs2)cc1	-15.2%	x	x	0.4	x	-9.5%
CCCN1CNc2c(c(=O)[nH]c(=S)n2CCc2cc(C)cc(C)c2)C1	x	-16.1%	-19.1%	x	x	x
Cc1ccc(-n2nc3cc(C)c(NC(=S)NC(=O)/C=C/c4ccco4)cc3n2)cc1	u	-8.0%	6.0%	-19.9	50.1µM*	-6.8%
SMILES	POLH inh	POLK inh	Pol iota inh	PI5P4K alpha inh	POLB inh	WRN inhibitor
Cc1ccc(C=C2C(=O)c3ccccc3C2=O)s1	u	-15.7%	25.1µM*	-15.3	-0.7%	u
O=C(c1cc2ncc(Br)cn2n1)N1CCN(C(=O)c2ccco2)CC1	12.6µM*	-13.8%	u	1.8	u	u
O=C(c1nc2ccc(Cl)cn2c1CN1CCCC1)N1CCc2ccccc2C1	31.6µM*	u	17.8µM*	-19.9	u	-10.8%[11.6 µM]
O=C(N/N=C/c1c[nH]c2ccccc12)c1cc(-c2cccc3ccccc23)n[nH]1	-1.2%	-18.9%	6.4%	-56.0*	4.8%	-8.3%
O=C(Cc1ccccc1)Nc1ccc(NC(=O)c2ccccc2)nc1	5.8%	-4.9%	76.2%	1.0	63.1µM*	-1.5%
CN(C)c1ccc(/C=C/c2cccc3cc4ccccc4nc23)cc1	x	-14.6%	-9.9%	x	x	x
CCOc1cccc(C=NNc2ccc(S(=O)(=O)Nc3ccccc3C(=O)O)cc2[N+](=O)[O-])c1O	-29.0%	7.0%	8.4%	u	x	-7.9%
COc1ccc(CC(=O)Nc2sc3c(c2C(=O)Nc2cccc(Cl)c2)CCCCC3)cc1	-26.9%	-25.1%	-97.7%	x	5.3%	x
O=C1c2cccnc2C(=O)N1CO	-11.5%	-10.1%	4.2%	-4.1	36.3%	-5.8%
COc1ccc(-n2ccnc(NCc3ccc(C)cc3)c2=O)cc1OC	-18.5%	-2.3%	12.7%	x	-1.4%	x
CCOc1cc(/C=C(/C#N)C(=O)Nc2ccc(O)cc2)cc(Br)c1O	-21.9%	-13.0%	-12.0%	-70.7*	u	u
Cc1ccc(NC(=O)NCCc2c(C)nn(C)c2C)cc1Cl	-7.8%	-13.3%[60.1 µM]	-2.6%	x	u	x
O=C(COC(=O)C1CC1)NCc1ccccc1	4.1%	0.3%	12.9%	-2.9	x	-3.2%
COc1ccc(CNC(=O)Cn2nc(-c3ccc4c(c3)OCCO4)ccc2=O)cc1	-4.8%	-8.1%	63.1µM*	x	11.9%	-20.5%
CC(NC(=O)c1ccc2c(c1)C(=O)N(Cc1cccnc1)C2=O)c1ccccc1 (stereo unspecified)	-0.9%	-6.9%	26.4%	-8.5	-17.1%	-33.5%
CN(C)c1ccc(O)c2c1CC1CC3[C@@H](N(C)C)C(=O)C(C(N)=O)=C(O)[C@]3(O)C(=O)C1=C2O (stereo partly specified)	u	-20.3%	-18.2%	u	u	-18.2%
O=C(O)C1CC=CCC1C(=O)Nc1ccc(F)c(F)c1 (stereo unspecified)	3.3%	-11.9%	9.6%	0.4	59.3%	-3.5%
CC1C/C(=C\c2cccnc2)C(=O)/C(=C/c2cccnc2)C1 (stereo unspecified)	20µM*	-5.8%	15.8µM*	-11.3	-2.3%	-15.5%
N#C/C(=C\c1ccc(-c2ccc(C(=O)O)cc2)o1)C(=O)NCC1CCCO1 (stereo unspecified)	12.6µM*	u	u	-27.4	15.8µM*	-13.8%
Cc1c(C(=O)N/N=C/c2ccc(O)c(Br)c2)sc(N)c1C#N	u	-27.9%	u	-83.9*	u	-34.2%
COC(=O)/C(=C\c1ccc([N+](=O)[O-])o1)NC(=O)c1ccccc1	-9.5%	4.6%	-7.0%	3.5	-1.3%	-9.5%
Cc1ccc2cc(C#N)c(SCC(=O)NCc3ccco3)nc2c1	u	-42.7%	u	1.0	22.4µM*	-19.8%

Screening results (PubChem)
